Source: PubChem BioAssay (National Center for Advancing Translational Sciences (NCATS))
HP1b binding inh – HTS for Inhibitors of HP1-beta Chromodomain Interactions with Methylated Histone Tails; AlphaScreen HP1-beta / biotin-H3K9me3 peptide binding; Potency, µM (series often up to 114 µM), for the others: at the highest dose activity change, negative = inhibition, hits mostly inhibitors; Chromobox protein homolog 1 (Homo sapiens), P83916; 0.56% of 390,000 active; note: nearly all actives have a fitted effect of over 70% in size
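Compound inhibition of the preformed complex between 50 nM HP1-beta and 50 nM biotinylated H3K9me3 peptide was read by AlphaScreen. Buffer was PBS pH 7.4 with 0.01% Tween-20. Incubations ran 30 min at room temperature, with 10 ug/mL donor/acceptor beads.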
G9a inh – qHTS Assay for Inhibitors of Histone Lysine Methyltransferase G9a; Histone-lysine N-methyltransferase EHMT2 (Homo sapiens), Q96KQ7; G9a H3K9 monomethylation, AlphaScreen, 2 h; 8.8% of 350,000 active; Potency, µM (titrated, usually from 102 µM), without a hit: at the highest dose activity, negative = inhibition, actives largely listed as inhibitors; note: % is set by controls: 0 for no effect and ±100 for the full control effect; nearly all actives have a fitted effect of over 75% in size
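Compounds were preincubated with 20 nM G9a for 15 min, after which biotinylated H3K9 peptide (500 nM) and SAM (20 uM) started a 2 h room-temperature reaction. Monomethylated product was quantified by antibody-based AlphaScreen chemiluminescence.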
JMJD2A Tudor – qHTS Assay for Inhibitors of JMJD2A-Tudor Domain. AlphaScreen JMJD2A-Tudor / H3K4me3 peptide binding. Potency, µM (series often up to 114 µM), for the others: top-dose activity change, negative = inhibition, actives largely listed as inhibitors. 4.4% of 390,000 active. AID 504339, 2011; note: % is set by controls: 0 for no effect and ±100 for the full control effect; nearly all actives have a fitted effect of over 50% in size
Target sequence (O75164 whole entry, looked up, the tested form may be a part): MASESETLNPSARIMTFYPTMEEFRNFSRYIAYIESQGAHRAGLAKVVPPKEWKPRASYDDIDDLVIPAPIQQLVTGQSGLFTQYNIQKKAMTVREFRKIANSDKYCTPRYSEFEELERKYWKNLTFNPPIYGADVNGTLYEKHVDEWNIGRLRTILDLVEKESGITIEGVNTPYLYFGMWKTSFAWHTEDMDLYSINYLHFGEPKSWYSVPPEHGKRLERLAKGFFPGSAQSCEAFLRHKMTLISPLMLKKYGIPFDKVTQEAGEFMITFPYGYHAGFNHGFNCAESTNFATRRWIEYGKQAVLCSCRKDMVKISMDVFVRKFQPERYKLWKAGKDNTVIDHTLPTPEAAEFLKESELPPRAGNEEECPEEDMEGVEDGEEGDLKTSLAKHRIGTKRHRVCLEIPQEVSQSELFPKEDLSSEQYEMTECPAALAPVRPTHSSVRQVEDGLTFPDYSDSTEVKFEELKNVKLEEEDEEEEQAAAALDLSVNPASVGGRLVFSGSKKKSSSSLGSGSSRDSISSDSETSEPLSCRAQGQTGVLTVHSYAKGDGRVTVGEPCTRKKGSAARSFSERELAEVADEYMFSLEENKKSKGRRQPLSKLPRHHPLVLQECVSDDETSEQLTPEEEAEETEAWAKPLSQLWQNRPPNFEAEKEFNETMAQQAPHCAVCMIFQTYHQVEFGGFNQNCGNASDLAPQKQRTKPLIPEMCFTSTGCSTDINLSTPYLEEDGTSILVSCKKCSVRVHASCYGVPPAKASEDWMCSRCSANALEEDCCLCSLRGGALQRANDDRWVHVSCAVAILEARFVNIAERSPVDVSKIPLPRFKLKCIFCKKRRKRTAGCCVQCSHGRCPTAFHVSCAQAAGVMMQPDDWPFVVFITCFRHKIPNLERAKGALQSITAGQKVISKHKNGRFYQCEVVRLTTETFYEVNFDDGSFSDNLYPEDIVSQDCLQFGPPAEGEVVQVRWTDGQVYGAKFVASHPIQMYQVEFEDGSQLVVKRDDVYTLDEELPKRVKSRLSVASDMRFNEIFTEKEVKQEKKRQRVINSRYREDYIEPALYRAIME
BAZ2B block – qHTS Assay for Inhibitors of BAZ2B. 4.4% of 360,000 active. AlphaScreen BAZ2B-H3K14Ac peptide displacement. AID 504333, 2011. Potency, µM (top dose mostly 114 µM), for inactives: at the top dose activity change, negative = inhibition, most hits filed as inhibitors. Bromodomain adjacent to zinc finger domain protein 2B (Homo sapiens), Q9UIF8; note: % is set by controls: 0 for no effect and ±100 for the full control effect; nearly all actives have a fitted effect of over 60% in size
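Inhibition is scored as reduced AlphaScreen emission. The BAZ2B/b-H3(5-23)K14Ac complex (50 nM each) in PBS pH 7.4, 0.01% Tween-20 meets compound (up to 110 uM) for 30 min at RT before bead addition.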
Sfp PPTase inh – qHTS Assay for Inhibitors of Bacillus subtilis Sfp phosphopantetheinyl transferase (PPTase); 4'-phosphopantetheinyl transferase ffp (Bacillus subtilis), Q9F4F7; Biochemical Sfp PPTase activity, qHTS; Potency, µM, without a hit: largest response in the series, negative = inhibition, actives largely listed as inhibitors; 3.5% of 310,000 active; AID 1490, 2009;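 note: the enzyme is Sfp with the accession as filed and its product quenches rhodamine fluorescence; 0% = enzyme reaction without inhibitor and -100% = no enzyme wells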
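With Hepes-Na pH 7.6 buffer containing 10 mM MgCl2, Sfp (15 nM) modified BHQ-2-YbbR (12.5 uM) using rhodamine-CoA (5 uM). Two reads 30 minutes apart at 525/598 nm yielded each well's rate.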
* marks the source's active call; other numbers are inactive results; ? = inconclusive; · = no result given; [ ] = remark or other dose. A selection: hits, their analogues and other compounds. The true share with any hit is near 12%. Calls come from the whole dose curve; as a rule, active = well fitted curve in the direction sought with a large enough effect; inconclusive = small, poorly fitted or top-dose-only effect, or another doubt; inactive = no such curve, though single readings can be large; an effect the other way counts as inactive or inconclusive. Potency is the fitted concentration of half-maximal effect.

SMILES	HP1b binding inh	G9a inh	JMJD2A Tudor	BAZ2B block	Sfp PPTase inh
CN1C(=O)C(=O)/C(=C(/O)c2ccc(Br)cc2)C1c1ccc(Cl)cc1 (stereo not given)	37.1%	-1.5%[0.501 µM]	-15.1%	-16.5%	22.6%
CCOC(=O)C1CCN(c2cc3c(cc2NC(=O)c2ccccc2F)n(C)c(=O)n3C)CC1	12.4%	8.1%[0.0925 µM]	-22.6%	50.1µM*	-7.3%
CCc1ccc(-c2cn3c(n2)sc2cc(C(=O)NCCCc4ccccc4)ccc23)cc1	23.8%	-0.8%[59 µM]	-25.7%	-4.8%	·
C=CCn1c(-c2sccc2C)n[nH]c1=S	23.4%	7.94µM*	7.08µM*	-4.3%	1.5%
CCCCCn1cnc2c(=S)nc(N)[nH]c21	?	8.91µM*	17.8µM*	?	2.51µM*
Cc1ccc(C(=O)N/C(=C/c2ccco2)C(=O)N2CCCCC2)cc1	-3.0%	50.1µM*	-18.6%	-9.2%	-3.3%
Cc1cccc(NC(=O)N2CCC(N3CCN(Cc4ccccc4)C(=O)C3=O)CC2)c1C	4.1%	7.5%[59 µM]	-19.0%	3.4%	·
CCCSc1nc(-c2ccccc2)[nH]c1S(=O)(=O)c1ccc(C)cc1	39.8%	12.6µM*	-30.5%	-37.8%	·
O=C(/C=C/c1ccc(Cl)cc1)OCC(=O)c1ccc[nH]1	29.1%	-35.6%[59 µM]	-10.8%	-2.3%	·
Cc1ccc2c(c1)C(=O)OC(C(=O)Nc1ncc(Cc3ccc(C(C)C)cc3)s1)C2 (stereo not given)	30.5%	9.8%[59 µM]	7.9%	-1.7%	·
CCCn1cc(CN2CCC(Oc3ccc(C(=O)N4CCCC4)cc3)CC2)c(C)n1	24.4%	8.3%	-22.1%	0.2%	18.2%
O=C(c1c[nH]c2ccccc12)C(O)C(c1ccccc1)N1CCOCC1 (stereo not given)	11.9%	24.6%[59 µM]	-4.5%	4.8%	26.5%
O=C(CSc1ncn[nH]1)c1ccc2c(c1)OCO2	25.5%	5.8%[12.7 µM]	31.6µM*	11.1%	-4.7%
CCOc1ccc(Oc2ccc(S(=O)(=O)N3CCOCC3)cc2NC(=O)C2=COCCO2)cc1	-3.0%	14.0%[2.33 µM]	-21.9%	0.1%	·
CCOC(=O)N1CCN(C(=O)/C(=C/c2ccc(OC)c(OC)c2)NC(=O)c2ccccc2)CC1	12.0%	11.5%[0.501 µM]	-8.8%[57.1 µM]	6.8%	7.1%
CC(C)(C)OC(=O)NC(Cc1ccccc1)C(=O)NC1COC2CC(n3cc(F)c(=O)[nH]c3=O)OC12 (stereo not given)	44.2%	·	-6.2%	·	3.5%
O=C(O)c1ccc(-c2c3nc(c(-c4ccc(C(=O)O)cc4)c4ccc([n-]4)c(-c4ccc(C(=O)O)cc4)c4nc(c(-c5ccc(C(=O)O)cc5)c5ccc2[n-]5)C=C4)C=C3)cc1.[Mn+3]	·	·	·	·	-23.2%
CC(C)CC(=O)NC(=S)NNC(=O)c1ccc([N+](=O)[O-])cc1	-2.7%	20µM*	?	3.0%	-27.2%
CCOC(=O)CSc1nc2sc3c(c2c(=O)[nH]1)CCCC3	6.8%	8.5%[59 µM]	-17.2%	5.4%	6.4%
Cc1ccc(NCC(=O)c2ccc([N+](=O)[O-])cc2)cc1	?	8.91µM*	?	?	20µM*
Cc1c(Cl)ccc2sc(N3CCN(C(=O)CS(=O)(=O)c4ccccc4)CC3)nc12	53.0%	-3.6%[59 µM]	-18.8%	15.8%	·
CN(C)C(=S)N=Nc1[nH]c2ccccc2c1O	8.5%	7.94µM*	-24.8%	-35.1%	-19.5%
COc1ccc(C(=O)Oc2ccc(C3NC(=O)c4c(sc5c4CCN(C)C5)N3)cc2OC)cc1 (stereo not given)	?	25.9%[59 µM]	56.2µM*	6.7%	·
C=CC(C)(C)c1c(O)c(CC=C(C)C)c(O)c2c(=O)c3ccc(O)c(O)c3oc12	-15.2%	·	50.1µM*	·	·
Cc1ccc(S(=O)(=O)NCc2ccccc2)cc1C(=O)NCC1CCCO1 (stereo not given)	23.4%	6.4%	-4.8%	1.1%	·
SMILES	HP1b binding inh	G9a inh	JMJD2A Tudor	BAZ2B block	Sfp PPTase inh
CCCC(CCC)C(=O)Nc1cccc(-c2nc3cccnc3s2)c1C	-21.8%	?	?	?	·
Cc1cccc(C(=O)NNc2ncnc3c2cnn3-c2ccc(C)cc2C)c1	65.8%	13.4%[59 µM]	-26.0%	12.9%	·
COc1ccc(/C=C2\SC(=S)N(CCCC(=O)NNC(=O)c3ccccc3O)C2=O)cc1	?	2.2%	-12.8%[11.4 µM]	50.1µM*	-20.6%
Cc1ccsc1C1NC(=O)c2c(sc3c2CCN(C)C3)N1 (stereo not given)	?	39.8µM*	?	-6.8%	4.8%
CCN(CC(=O)Nc1ccc(NC(C)=O)cc1)C(=O)c1cccc(Oc2ccccc2)c1	-1.6%	-3.3%	-19.3%	-1.1%	·
CC(=O)c1cc2c(cc1NC(=O)c1c(C)nn(-c3ccc(C)cc3)c1-n1cccc1)OCO2	39.9%	-10.0%[59 µM]	-0.3%	-20.4%	·
Clc1ccc(Cn2c(/C=C/c3ccco3)nc3ccccc32)cc1	?	3.16µM*	-26.5%	56.2µM*	39.8µM*
CCOC(=O)C1CCCCN1Cc1cccc(OC)c1OC (stereo not given)	?	11.2µM*	5.62µM*	?	?
COc1ccc(CNC[C@@H](CCCCN(C)Cc2ccc(OC)cc2)N2C[C@H](c3ccccc3)N(CCc3ccc(Cl)c(Cl)c3)C(=O)C2=O)cc1	-9.4%	?	39.8µM*	?	28.2µM*
COc1ccc(C(=O)N2CCc3cc(OC)c(OC)cc3C2)cc1OC	26.4%	-39.3%	1.4%	3.0%	-1.7%
Cc1c(NC(=S)NC(=O)c2ccccc2)c(=O)n(-c2ccccc2)n1C	19.8%	·	9.7%	·	·
Cc1ccc2c(c1)C(c1ccccc1)N(C(=O)c1ccc(OC(C)C)cc1)CC(=O)N2 (stereo not given)	-7.8%	-2.4%[59 µM]	?	-36.6%	·
O=C1C2C3C=CC(CNS(=O)(=O)c4ccccc4[N+](=O)[O-])(O3)C2C(=O)N1c1ccccc1 (stereo not given)	?	4.47µM*	?	-17.7%	28.2µM*
CSc1ccc(C2C(C#N)=C(N)Oc3c2ccc(=O)c2c(C)oc(C)c32)cc1 (stereo not given)	?	31.6µM*	56.2µM*	?	56.2µM*
Cc1cccc(CS(=O)(=O)Cc2ccc(C(=O)NCc3ccc(Cl)cc3)o2)c1	37.8%	0.6%[59 µM]	7.4%	3.9%	·
O=C(Oc1ccc(C(=S)N2CCOCC2)cc1)c1cccc(Cl)c1	?	44.7µM*	-22.4%	-29.7%	39.8µM*
Cn1cccc1/C=N/N1CCN(Cc2ccc(Cl)cc2)CC1	39.8µM*	39.8µM*	50.1µM*	31.6µM*	?
COc1cc(CNC(C)c2ccccc2)cc(Br)c1OCc1ccccc1 (stereo not given)	118.8%	20.1%	80.0%	44.8%	?
C=CCn1c(-c2oc3nc(-c4ccccc4)cc(-c4ccccc4)c3c2N)n[nH]c1=S	?	31.6µM*	?	-31.5%	-29.3%
Oc1ccc(/C(Cc2ccccn2)=N\Nc2ccccc2)c(O)c1	-28.5%	3.98µM*	?	31.6µM*	-9.7%
CCOc1ccccc1C(=S)NC1CCCCC1	25.3%	35.5µM*	-1.4%	8.1%	89.1µM*
